Source: PubChem BioAssay (National Center for Advancing Translational Sciences (NCATS))
Pf growth 96h – P. falciparum growth inhibition at 96 hours | P. falciparum luciferase reporter growth, 96 h | Potency, µM (highest dose often 28.7 µM), most hits filed as inhibitors | actives 6.9% (n = 320,000) | AID 504834
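Compounds incubated with erythrocytes infected by luciferase-expressing P. falciparum (2% hematocrit, 0.05% parasitemia final) for 96 hours, 37 C in 5% CO2. Growth inhibition scored as decreased luciferase luminescence.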
Pf growth 48h – inhibits P. falciparum growth in the first generation, 48 h. P. falciparum luciferase growth in erythrocytes, 48 h. Potency, µM (titrated, usually from 28.7 µM), actives largely listed as inhibitors. actives 5.9% (n = 310,000)
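Compounds are pin-transferred into medium, infected erythrocytes (2% hematocrit, 0.1% parasitemia final) are added, and plates sit one parasite generation at 37 C in 5% CO2. Detection reagent is then added and luminescence measured.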
HCMV inh – inhibitors of human cytomegalovirus; actives 4.5% (n = 410,000); activity change, negative = inhibition, % at 57.5 µM; AID 1259415; HFF cells, HCMV-luciferase reporter, 72 h; hits give low values; in the data active means activity change below about -60%; inconclusive means no clear call, values can overlap the other calls; inactive means above about -39%
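Two-dose cell screen: HFF monolayers treated with compounds and infected with luciferase-expressing HCMV at 1 PFU/cell, 72 h at 37C, then lysed for luciferase measurement.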
Cycloheximide cs – affects cycloheximide protein synthesis inhibition readout, counter-screen; cell reporter, cycloheximide protein synthesis inhibition counterscreen; max response, %; actives 12% (n = 300,000); in the data active means max response mostly above about 13%, no sharp cut-off; inactive means mostly below about 14%; further: read at 38.3 µM for the half of the compounds with a filed dose
Shiga inhibitor – blocks Shiga toxin action in Vero cells. Vero cells, Shiga toxin protein synthesis inhibition reporter. inhibition, % at 38.7 µM. actives 9.2% (n = 290,000); in the data active means inhibition mostly above about 28%, no sharp cut-off; inactive means mostly below about 43%
Numbers stand for hits; – = inactive; ? = inconclusive; · = not tested or not shown; + = active, no number. This is a sample that favours compounds with a hit; in the whole collection about 20% have one here. Unless noted, the call rests on the fitted dose curve; in most records, active means well fitted inhibition curve with a large enough effect; inconclusive means small, poorly fitted or top-dose-only effect, or another doubt; inactive means no such curve, though single readings can be large or run the other way.

SMILES	Pf growth 96h	Pf growth 48h	HCMV inh	Cycloheximide cs	Shiga inhibitor
CCCC(O)C(CC)CO (stereo not drawn)	–	–	·	·	·
CN(c1ccc(F)cc1)S(=O)(=O)N1CCCC(C(=O)NCc2cccc(Br)c2)C1 (stereo not drawn)	·	·	–	·	·
CSc1ccccc1NC(=O)COc1ccccc1Cl	?	–	–	51	–
COc1ccc(-c2csc(N(CCCN(C)C)C(=O)c3ccc(C(C)(C)C)cc3)n2)cc1	–	13µM	–	–	–
COc1ccc(NC(=O)CSCC(=O)N(C)CC(=O)Nc2c(C)cccc2C)cc1	–	–	-102	·	·
O=C(CN1CCSc2ccccc21)NCCCc1ccccc1	?	–	–	37	86
Cc1ccc(NC(=O)c2ccc3ccccc3n2)nc1	–	–	–	38.4	115.4
COc1cccc(-n2c(Cc3cc(=O)[nH]c(=O)[nH]3)nnc2SCc2cccc(C(F)(F)F)c2)c1	–	–	–	–	–
OC(COc1ccc(OCC(O)CN2CCCCC2)cc1)CN1CCCCC1 (stereo not drawn)	–	?	–	–	·
Cc1c(C(=O)c2ccccc2)c2ccccn2c1CCc1ccccn1	–	–	–	–	–
Cc1ccc(C)c(CN2C(=O)c3ccccc3S(=O)c3ccc(C(=O)N4CCN(c5ccccc5F)CC4)cc32)c1 (stereo not drawn)	·	·	–	·	·
CCOC(=O)c1c(CN2CCN(c3ccccc3)CC2)oc2cc(Br)c(O)cc12	?	1.7µM	–	–	–
Cc1ccc(-c2csc(-c3c[nH]c4ccccc34)n2)c(C)c1	–	–	–	36	78
CCOc1ccc(NC(=O)c2ccc(N)cc2)cc1	–	–	–	12	25
O=C(c1ccc(NC2=NC3CS(=O)(=O)CC3S2)cc1)N1CCN(c2ccc(F)cc2)CC1 (stereo not drawn)	–	–	–	–	–
Cc1nnsc1C(=O)NC1CCCCC1	–	–	–	–	–
O=C(Oc1ccc(/C=N/NC(=O)c2ccccn2)cc1)c1cccc(Br)c1	–	–	–	28	59
COc1ccccc1CNC(=O)C(C)n1c(=O)cc(-c2ccccc2)c2c(C)nn(C)c21 (stereo not drawn)	·	·	–	·	·
CC(=O)C(N=Nc1ccccc1)(Sc1nnc(-c2ccccc2)n1-c1ccccc1)C(=O)Nc1ccccc1 (stereo not drawn)	11.7µM	13.1µM	–	–	–
Cc1ccc(C)c(NC(=O)Cn2c(=O)n(-c3ccccc3C)c(=O)c3c2c2cc(C)ccc2n3C)c1	·	·	–	·	·
Cc1onc(-c2ccc(Br)cc2)c1C(=O)Nc1ccc(Br)cc1F	·	·	–	·	·
Cn1cccc1/C=C1\CCC/C(=C\c2cccn2C)C1=O	–	·	–	52	109
COc1cccc(-c2ccc(SCC(=O)c3ccccc3)nn2)c1	–	–	–	–	48
CC1CCN(S(=O)(=O)c2csc(C(N)=O)c2)CC1	·	·	–	·	·
O=C1CC(N2CCN(c3nc4ccccc4s3)CC2)C(=O)N1c1cccc(F)c1 (stereo not drawn)	·	–	–	–	–
SMILES	Pf growth 96h	Pf growth 48h	HCMV inh	Cycloheximide cs	Shiga inhibitor
CCn1c(-c2cc(Br)cc(OC)c2O)nc2cc(S(=O)(=O)N(C)C)ccc21	11.7µM	?	?	–	–
COc1cccc(NC(=O)CN(C)C(C)C(=O)Nc2ccc(S(=O)(=O)N3CCCC3)cc2)c1 (stereo not drawn)	4.65µM	9.28µM	–	–	–
COC(=O)c1ccc(NC(=O)CC2C(=O)N(c3cccc(F)c3)C(=O)N2CC(C)C)cc1 (stereo not drawn)	·	·	–	·	·
COc1cccc(-n2ccnc2SCC(=O)Nc2c(C)cc(C)cc2C)c1	·	·	-102.0	·	·
O=C(Nc1ccc(Cl)c(C(F)(F)F)c1)N1CCCC(O)C1 (stereo not drawn)	0.657µM	–	–	–	–
Cc1nn(Cc2ccccc2Cl)c(C)c1NC(=O)c1cc(C(C)C)on1	·	·	–	·	·
O=C(Cn1nnc(-c2ccc3c(c2)OCO3)n1)Nc1ccccc1C(=O)O	–	–	–	31.5	41.3
O=C(NCc1ccccc1)c1cc2ccccc2o1	·	–	–	22	–
COc1cccc(/C=N\NC(=O)c2ccc(Cn3cc(Br)c([N+](=O)[O-])n3)o2)c1O	?	?	-81.1	43.5	56.4
CC(C)CNS(=O)(=O)c1ccc(C(=O)Nc2ccc3c(c2)OCCO3)cc1	?	?	–	54	97
Cc1cc(C)nc(/N=C(\N)Nc2ccc(CC(=O)OC(C)C)cc2)n1	?	–	–	–	–
O=C(c1ccc([N+](=O)[O-])s1)N1CCN(c2ccccn2)CC1	?	?	-61	–	–
Cc1cc(C)c[n+](CC(=O)c2c(C)cc(C)c([N+](=O)[O-])c2C)c1	–	–	–	–	–
CCOCCn1c(=NC(=O)CSCC(=O)N2CCOCC2)sc2cc(OC)ccc21	?	–	–	–	–
O=C(Nc1nccs1)c1cn(-c2ccccc2)nc1-c1ccncc1	?	?	–	–	–
O=C(c1cc(C(=O)NCc2ccccc2)c(=O)n(Cc2ccccc2)c1)c1cc(Cl)ccc1O	0.66µM	2.3µM	–	–	–
